The nature of experiment [1]: growth inhibition of DIPG glioma cells, dose response, cell-based, SU-DIPG-IV, MIPE4.0, CellTiter-Glo, qHTS (AID 1347063; cut-off not given, nearly all actives have AC50 up to about 30 µM;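 further: compound exposure lasted 48 hours before the viability readout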). As to conditions: SU-DIPG-IV viability, CellTiter-Glo ATP luminescence.
A short description of experiment [2]: growth inhibition of DIPG glioma cells, dose response, cell-based, SU-DIPG-XIII, MIPE5.0, CellTiter-Glo, qHTS (AID 1347064; cut-off not given, nearly all actives have AC50 up to about 23 µM;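 on AC50: cells exposed to compound for 48 hours before the viability read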). The settings on record: SU-DIPG-XIII viability, CellTiter-Glo ATP luminescence. In general terms: In ATP-based viability assays light output follows the ATP content of the culture.
A short description of experiment [3]: viability loss in pontine glioma line – cell-based, SU-DIPG-XXV, MIPE5.0, CellTiter-Glo, qHTS, dose response (AID 1347065; cut-off not given, nearly all actives have AC50 up to about 26 µM;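 further: cells exposed to compound for 48 hours before ATP readout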). The settings on record: CellTiter-Glo ATP luminescence.
Experiment [4] in a line: JHH-DIPG-1 glioma cell viability, MIPE5.0 library, CellTiter-Glo luminescence, qHTS (AID 1347067; cut-off not given, nearly all actives have AC50 up to about 26 µM;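 further: cells exposed to compound for 48 hours before readout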). The settings on record: JHH-DIPG-1 glioma viability, CellTiter-Glo ATP luminescence.
The nature of experiment [5]: SU-DIPG-XXV glioma cell viability, MIPE5.0 library, qHTS (AID 1347068; cut-off not given, nearly all actives have IC50 up to about 30 µM;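 on IC50: cells exposed to compound for 48 hours before viability readout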). On the technique in general: In qHTS, concentration-response curves come from the screen itself.
Experiment [6] in a line: sensitizers of A549 cells to miR-34 induction, primary screen, imaging, A549 dox-inducible miR-34, nuclei and caspase counts (AID 1347080;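 active means compounds whose cell count with miR-34 switched on is under 0.7 times the count with it off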). The settings on record: A549 miR-34 inducible, Hoechst nuclei count, 48 h.
A short description of experiment [7]: phospholipid biosynthesis inhibitors in animal cells, primary screen, cell-based, LOPAC library, screen 4 (AID 1347384; call rule not given here). As to conditions: phospholipid biosynthesis inhibition screen, at 10 µM.
Experiment [8] in a line: viability rescue of complex I mutant cybrids, primary screen, cell-based, galactose medium, ATP luminescence (AID 1645843;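 active means z-score of at least 1.8 in each of two replicates, scored against plate mean and spread of sample wells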;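 further: positive z means more ATP and so rescue of galactose-driven cybrid death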). As to conditions: complex I mutant cybrid cells, 72 h, stronger effect = higher value.
A short description of experiment [9]: SU-DIPG-VI glioma cell viability, MIPE4.0 library, CellTiter-Glo luminescence, qHTS (AID 1347066; cut-off not given, nearly all actives have AC50 up to about 30 µM;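 further: cells exposed to compound for 48 hours before readout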). As to conditions: CellTiter-Glo ATP luminescence.
Experiment [10] can be described thus: survival rescue of mitochondrial mutant cells in low glucose, primary screen, MELAS cybrids, Rieske KO mouse fibroblasts, CellTiter-Glo (AID 1508586;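 active means mean z-score across replicates of 1.96 or higher in either the MELAS or the Rieske mutant cell line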;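 further: z relative to plate mean and SD of compound and empty wells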).
A short description of experiment [11]: ovarian cancer cell viability with rucaparib, profiling panel, oncology-focused library, rucaparib conditional (AID 1508598). The settings on record: patient-derived ovarian cancer cells, CellTiter-Glo viability, 144 h, stronger effect = lower value.
Experiment [12] is described as follows: liver-stage malaria parasite growth inhibition, primary screen, cell-based, HepG2, luciferase luminescence, HepG2 viability (AID 624349; in the data active means parasite load remaining mostly below about 12%, no sharp cut-off; inactive means mostly above about 10%;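 further: 100% = mean of DMSO negative control wells on the same plate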). The settings on record: P. berghei liver stage in HepG2, luciferase luminescence, concentration not given here; parasite load remaining: stronger effect = lower value; viability: measured here: HepG2 viability without parasites.
In experiment [13] the test system is Hepatitis C virus NS3 helicase. The experiment can be described thus: HCV NS3 helicase inhibitors, primary screen, biochemical, fluorescence polarization, LOPAC1280 library (AID 687035; in the data active means inhibition above about 37%). The settings on record: Purified HCV NS3 helicase, Cy5-dT15 ssDNA binding fluorescence polarization; stronger effect = higher value; concentration not given here. (In fluorescence polarisation assays a small probe gives low polarisation when free and higher when bound to something large.)

Experiment [14] can be described thus: Cy5 fluorescence quenching or enhancement artefacts, artefact control for HCV NS3 helicase inhibitor project, biochemical, LOPAC1280 (AID 687037; call rule not given here). The settings on record: Cy5-DNA-NS3h complex fluorescence interference counterscreen.
A short description of experiment [15]: growth inhibition of DIPG glioma cells, dose response, cell-based, JHH-DIPG-1, MIPE4.0, CellTiter-Glo, qHTS (AID 1347062; cut-off not given, nearly all actives have AC50 up to about 27 µM). As to conditions: JHH-DIPG-1 viability, CellTiter-Glo ATP luminescence.
Experiment [16] can be described thus: circadian clock period modulators, cell-based, LOPAC library, luminescence reporter (AID 2774; call rule not given here;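 further: values are relative to mean of DMSO wells on each plate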). As to conditions: circadian reporter cells, at 7 µM, actives lie on both sides.
[17] abbreviates: stronger effect = lower value, cell number ratio, induced over uninduced.
Setting [18] is: measured here: relative caspase fold change +Dox/-Dox.
The mark [19] stands for this setting: measured here: total cells with miR-34 induction, stronger effect = lower value.
Where [20] appears, read: measured here: total cells without miR-34 induction.
The mark [21] stands for this setting: MELAS cybrid survival, CellTiter-Glo 48 h, stronger effect = higher value.
[22] abbreviates: Rieske KO mouse fibroblast survival, CellTiter-Glo 72 h.

Where “and” joins values, the source holds several entries; their conditions need not be identical. Equal entries are not always repeated. Records with an inconclusive call do not appear. Calls of active or inactive are those of the source.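 How the source made its calls, unless noted: active means normalized viability below 100% at a tested concentration; inactive means the rest.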

Broadly, the AC50 is the midpoint of the concentration-response curve, whichever way the signal moves. A word on the viability: it is a read-out of living cells in per cent, often relative to untreated cells. As a reminder, the inhibition is the relative decrease from the control value, in per cent. For orientation: IC50 means the midpoint of a concentration-inhibition curve.

In the case of `CN(C)C(=O)[C@H](O)[C@H](Cc1ccccc1)NC(=O)c1cc2cc(Cl)ccc2[nH]1`, the AC50 in [1] was 4.18 µM (active). For the same compound, the outcome in experiment [2], in experiment [3], in experiment [4], in [5] and in experiment [7] was inactive. Besides, the fold change was 0.925 (inactive) in experiment [6] (setting [17]) and 1.42 in [6] (setting [18]). Moreover, the cell count in experiment [6] (setting [19]) stood at 8280; in [6] (setting [20]), 8950. Also, the z-score in experiment [8] is 3.02 (active).

As for `CC(C)(C)Cn1c(N)nc2ccc(-c3[nH]c(C(C)(C)C)nc3-c3ccc(F)cc3)nc21`, the AC50 in [1] is 26.4 µM (active); in experiment [3], 26.3 µM (active); in [9] it was 20.9 µM (active); in experiment [4], 20.9 µM (active). Further, the fold change in [6] (setting [17]) was 0.962 (inactive); in experiment [6] (setting [18]), 0.864. In addition, the cell count is 5480 in experiment [6] (setting [19]) and 5700 in [6] (setting [20]). Also, the z-score is -0.234 (inactive) in [10] (setting [21]) and 0.553 in [10] (setting [22]). For the same compound, the viability in experiment [11] (at 0.000305 µM, OCI-C5x cells, with rucaparib 10 µM, 100% = cells with rucaparib alone) was 114% (inactive); in [11] (at 0.000305 µM, OCI-C5x cells, without rucaparib) it was 115% (inactive); in [11] (at 0.000305 µM, OCI-P5x cells, with rucaparib 20 µM, 100% = cells with rucaparib alone) it was 99.8% (active); in experiment [11] (at 0.000305 µM, OCI-P5x cells, without rucaparib), 104% (inactive); in [11] (at 0.00122 µM, OCI-C5x cells, with rucaparib 10 µM, 100% = cells with rucaparib alone), 112% (inactive); in [11] (at 0.00122 µM, OCI-C5x cells, without rucaparib), 110% (inactive). Further, the viability was 101% (inactive) in experiment [11] (at 0.00122 µM, OCI-P5x cells, with rucaparib 20 µM, 100% = cells with rucaparib alone); 107% (inactive) in [11] (at 0.00122 µM, OCI-P5x cells, without rucaparib); 110% (inactive) in experiment [11] (at 0.00488 µM, OCI-C5x cells, with rucaparib 10 µM, 100% = cells with rucaparib alone); 121% (inactive) in [11] (at 0.00488 µM, OCI-C5x cells, without rucaparib); 108% (inactive) in experiment [11] (at 0.00488 µM, OCI-P5x cells, with rucaparib 20 µM, 100% = cells with rucaparib alone); 110% (inactive) in [11] (at 0.00488 µM, OCI-P5x cells, without rucaparib). In addition, the viability in [11] (at 0.0195 µM, OCI-C5x cells, with rucaparib 10 µM, 100% = cells with rucaparib alone) was 103% (inactive); in [11] (at 0.0195 µM, OCI-C5x cells, without rucaparib) it was 112% (inactive); in experiment [11] (at 0.0195 µM, OCI-P5x cells, with rucaparib 20 µM, 100% = cells with rucaparib alone), 103% (inactive); in experiment [11] (at 0.0195 µM, OCI-P5x cells, without rucaparib) it was 107% (inactive); in experiment [11] (at 0.0781 µM, OCI-C5x cells, with rucaparib 10 µM, 100% = cells with rucaparib alone), 96.9% (active); in experiment [11] (at 0.0781 µM, OCI-C5x cells, without rucaparib), 117% (inactive). Moreover, the viability is 101% (inactive) in experiment [11] (at 0.0781 µM, OCI-P5x cells, with rucaparib 20 µM, 100% = cells with rucaparib alone); 109% (inactive) in [11] (at 0.0781 µM, OCI-P5x cells, without rucaparib); 94.5% (active) in [11] (at 0.313 µM, OCI-C5x cells, with rucaparib 10 µM, 100% = cells with rucaparib alone); 121% (inactive) in [11] (at 0.313 µM, OCI-C5x cells, without rucaparib); 103% (inactive) in experiment [11] (at 0.313 µM, OCI-P5x cells, with rucaparib 20 µM, 100% = cells with rucaparib alone); 105% (inactive) in [11] (at 0.313 µM, OCI-P5x cells, without rucaparib). Besides, the viability in experiment [11] (at 1.25 µM, OCI-C5x cells, with rucaparib 10 µM, 100% = cells with rucaparib alone) was 108% (inactive); in experiment [11] (at 1.25 µM, OCI-C5x cells, without rucaparib) it was 140% (inactive); in experiment [11] (at 1.25 µM, OCI-P5x cells, with rucaparib 20 µM, 100% = cells with rucaparib alone) it was 99.8% (active); in experiment [11] (at 1.25 µM, OCI-P5x cells, without rucaparib) it was 104% (inactive); in experiment [11] (at 5 µM, OCI-C5x cells, with rucaparib 10 µM, 100% = cells with rucaparib alone), 175% (inactive); in experiment [11] (at 5 µM, OCI-C5x cells, without rucaparib) it was 175% (inactive). Besides, the viability in [11] (at 5 µM, OCI-P5x cells, with rucaparib 20 µM, 100% = cells with rucaparib alone) is 90.5% (active); in experiment [11] (at 5 µM, OCI-P5x cells, without rucaparib) it was 92.5% (active).

Take `O=C1NC(=O)/C(=C/c2ccc(-c3ccc(F)cc3O)o2)S1`: the parasite load remaining in experiment [12] was 10.7% (active). The viability in experiment [12] is 62.9%. Further, the inhibition in experiment [13] is 0% (inactive). In [14], the fluorescence ratio (interference) was 1 (inactive). For the same compound, the call in [15], in [4] and in experiment [7] was inactive. Also, the fold change in [6] (setting [17]) was 1.04 (inactive) and 0.983 (inactive); in experiment [6] (setting [18]) it was 2.12 and 0.302. The cell count in experiment [6] (setting [19]) was 6690 and 5950; in experiment [6] (setting [20]), 6460 and 6050. Besides, in experiment [8], the z-score was 1.31 (inactive).

`CCc1ccc(N(CC(C)C)S(=O)(=O)c2ccc(OCC3CCOCC3)c(CO)c2)cc1`: the outcome in experiment [2] was inactive. For the same compound, the half-maximal activity concentration (AC50) in experiment [3] was 20.9 µM (active).

As for `Cc1c(C)n(Cc2ccc(-c3ccccc3C(=O)O)cc2)c2ccc(C(=O)N[C@@H](C)c3ccc([N+](=O)[O-])cc3)cc12`, the AC50 in experiment [1] is 0.0372 µM (active).

`Cn1cc(-c2cnn3c(N)c(Br)c([C@@H]4CCCNC4)nc23)cn1`: the AC50 in [1] was 2.09 µM (active). For the same compound, in [4], the compound was called inactive.

On to `C[C@H](Cc1ccc(O)c(O)c1)[C@@H](C)Cc1ccc(O)c(O)c1`, for which the period change in [16] was 0.005 h (inactive). In addition, the inhibition in experiment [13] is -2% (inactive). Also, the fluorescence ratio (interference) in experiment [14] was 1 (inactive). For the same compound, the AC50 in [1] was 16.6 µM (active); in experiment [2] it was 18.6 µM (active); in experiment [9] it was 23.5 µM (active). The compound was called inactive in [5] and in experiment [7]. In addition, the values for the fold change in experiment [6] (setting [17]) and in experiment [6] (setting [18]) were 1.02 (inactive) and 0.821, respectively. Besides, the cell count in experiment [6] (setting [19]) came to 8920; in [6] (setting [20]), 8770. Further, the z-score in experiment [8] is -1.22 (inactive).

As to `NS(=O)(=O)c1ccc(Nc2nc(OCC3CCCCC3)c3[nH]cnc3n2)cc1`, the result in [15] and in [5] was inactive.

As for `O=c1cc(CN2CCOCC2)occ1OCCCCCSc1ccnc2cc(C(F)(F)F)ccc12`, the compound was classed as inactive in experiment [1]. In addition, the AC50 in [2] was 18.6 µM (active); in [3], 23.5 µM (active); in experiment [4], 18.6 µM (active). The IC50 in experiment [5] was 20.9 µM (active). Further, the fold change in [6] (setting [17]) is 0.876 (inactive); in [6] (setting [18]) it was 0.509. Also, the values for the cell count in experiment [6] (setting [19]) and in [6] (setting [20]) were 6290 and 7180, respectively. For the same compound, the z-score is -0.449 (inactive) in experiment [10] (setting [21]) and 0.747 in experiment [10] (setting [22]).

As for `COc1c(Cl)cc2c([nH]c3cnccc32)c1NC(=O)c1cccnc1C`, the half-maximal activity concentration (AC50) in experiment [1] is 2.96 µM (active).
